Laboratory results reported in article PMC7826789 (International Journal of Molecular Sciences, 2021).

What was measured:
Conditions in all cases: Compound Concentration (nM):1000
MYLK4 = system: MYLK4
MYLK = system: MYLK
MYO3A = system: MYO3A
MYO3B = system: MYO3B
NDR1 = system: T1, NDR1
T1 construct: gene STK38

NDR2 = system: T2, NDR2
T2 construct: gene STK38L

NEK10 = system: NEK10
NEK11 = system: NEK11
NEK1 = system: NEK1
NEK2 = system: NEK2
NEK3 = system: NEK3
NEK4 = system: NEK4
NEK5 = system: NEK5
NEK6 = system: NEK6
NEK7 = system: NEK7
NEK9 = system: NEK9
NIK = system: T3, NIK
T3 construct: gene MAP3K14

NIM1 = system: T4, NIM1
T4 construct: gene MGC42105

NLK = system: NLK
OSR1 = system: T5, OSR1
T5 construct: gene OXSR1
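Also: KINOMEscan scanMAX binding as percent activity remaining versus control; lower means stronger binding.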

Compound	Percent Control (MYLK4)	Percent Control (MYLK)	Percent Control (MYO3A)	Percent Control (MYO3B)	Percent Control (NDR1)	Percent Control (NDR2)	Percent Control (NEK10)	Percent Control (NEK11)	Percent Control (NEK1)	Percent Control (NEK2)	Percent Control (NEK3)	Percent Control (NEK4)	Percent Control (NEK5)	Percent Control (NEK6)	Percent Control (NEK7)	Percent Control (NEK9)	Percent Control (NIK)	Percent Control (NIM1)	Percent Control (NLK)	Percent Control (OSR1)
COC(=O)Nc1nc2ccc(Oc3ccc(NC(=O)Nc4cc(C(F)(F)F)ccc4F)cc3)cc2s1.Cl [GW693917A]	93%	100%	93%	100%	86%	94%	90%	100%	94%	82%	87%	83%	76%	100%	100%	50%	80%	79%	95%	100%
COc1cccc(-n2ncc3c(N/N=C/c4ccncc4)ncnc32)c1 [GW784752X]	100%	89%	100%	100%	96%	100%	84%	100%	84%	100%	86%	100%	100%	100%	92%	90%	100%	86%	91%	99%
COc1cc(C)c(N(C)C(=O)CN(C)C)cc1Nc1nc(Nc2cccc(F)c2C(N)=O)c2cc[nH]c2n1 [GSK2219385]	100%	10%	96%	100%	100%	85%	52%	100%	100%	72%	94%	100%	94%	100%	91%	90%	100%	80%	95%	100%
COc1cc(N2CCN(C(C)C)CC2)ccc1Nc1nc(Nc2ccc(F)cc2C(=O)NC[C@@H](O)CO)c2cc[nH]c2n1 [GSK1392956A]	82%	0.3%	88%	100%	99%	91%	34%	100%	82%	99%	100%	100%	83%	100%	100%	100%	100%	96%	100%	89%
COc1cc(C=NNc2ncnc3c2cnn3-c2ccccc2)ccc1O [GW513184X]	100%	100%	100%	95%	100%	100%	100%	100%	100%	100%	100%	100%	76%	82%	100%	100%	92%	100%	100%	100%
Cl.O=C(Nc1ccc(Oc2ccc3[nH]c(NC(=O)c4ccco4)nc3c2)cc1)Nc1cc(C(F)(F)F)ccc1F [GW683134A]	100%	100%	100%	100%	100%	76%	100%	100%	80%	100%	97%	81%	96%	100%	100%	10%	100%	97%	87%	100%
CC1=C(C(=O)Nc2ccc3[nH]ncc3c2)C(c2ccc3ccccc3c2)CC(=O)N1 (stereo not shown) [GSK270822A]	78%	93%	90%	100%	28%	61%	65%	81%	87%	85%	70%	84%	100%	100%	77%	70%	82%	77%	98%	74%
COc1ccccc1-c1cc(/C=C2\C(=O)Nc3ncc(Br)cc32)cc(Br)c1O [GW442130X]	100%	100%	75%	100%	97%	74%	100%	100%	95%	100%	100%	100%	100%	100%	100%	100%	100%	100%	100%	77%
CCn1c(-c2nonc2N)nc2c(C#CC(C)(C)O)nc(OCCNC)cc21.Cl [GSK949675]	100%	88%	100%	98%	87%	81%	100%	100%	100%	100%	100%	100%	100%	95%	100%	100%	1.5%	100%	100%	100%
COc1cccc(-c2c[nH]c3c(N/N=C/c4ccncc4)ncnc23)c1 [GW814408X]	100%	100%	100%	100%	93%	98%	92%	100%	95%	100%	69%	100%	82%	100%	100%	100%	68%	92%	97%	100%
CN(C)c1cc2c(Nc3ccc4c(cnn4Cc4ccccc4)c3)ncnc2cn1 [GW282974X]	86%	100%	92%	99%	100%	84%	89%	100%	79%	66%	77%	99%	48%	27%	78%	88%	86%	74%	90%	100%
COc1cc2ncn(-c3cc(O[C@H](C)c4ccccc4Cl)c(C(N)=O)s3)c2cc1OC [GSK237701A]	45%	94%	100%	100%	84%	100%	95%	78%	51%	3.7%	85%	88%	9.1%	100%	63%	19%	100%	48%	98%	78%
COc1cc2ncnc(Nc3ccc4c(cnn4Cc4ccccc4)c3)c2cc1OC.Cl [GW282449A]	100%	100%	100%	100%	100%	100%	100%	100%	95%	100%	100%	100%	100%	100%	96%	100%	100%	100%	100%	100%
C/C(Nc1ccc(S(N)(=O)=O)cc1)=C1/C(=O)Nc2ccccc21 [GW335962X]	100%	70%	66%	100%	65%	87%	100%	100%	75%	100%	96%	77%	97%	100%	95%	95%	78%	86%	87%	94%
CN1CCN(C(=O)c2ccc(NC(=O)Nc3ccc(N(C)c4ccnc(Nc5ccc(CS(C)(=O)=O)cc5)n4)cc3)cc2)CC1.Cl [GW830263A]	98%	100%	7%	23%	54%	100%	94%	100%	63%	89%	66%	85%	82%	100%	93%	62%	100%	99%	80%	98%
CN(C)CCNC(=O)Nc1ccc(N(C)c2ccnc(Nc3ccc(CS(C)(=O)=O)cc3)n2)cc1.Cl [GW830900A]	100%	100%	99%	92%	86%	100%	87%	100%	92%	90%	63%	100%	91%	96%	93%	96%	88%	88%	82%	100%
O=C(Nc1n[nH]c2nc(-c3ccc(O)cc3)c(Br)cc12)C1CC1 [SB-725317]	100%	56%	48%	100%	100%	100%	100%	100%	99%	100%	100%	88%	100%	100%	86%	98%	100%	84%	54%	100%
Cl.c1ccc(Cc2nc3ccc(Nc4ncnc5ccccc45)cc3[nH]2)cc1 [GR269666A]	100%	100%	100%	100%	100%	100%	100%	100%	99%	100%	100%	100%	100%	100%	100%	100%	100%	94%	100%	100%
CC1=C(C(=O)Nc2ccc3[nH]ncc3c2)C(c2ccc(Cl)c(Cl)c2)CC(=O)N1 (stereo not shown) [GSK299115A]	91%	100%	88%	90%	21%	67%	72%	86%	84%	97%	80%	89%	58%	95%	87%	68%	76%	79%	78%	73%
CCS(=O)(=O)c1ccc(OC)c(Nc2ncc(-c3cccc(F)c3)o2)c1 [GW621970X]	100%	100%	100%	100%	100%	100%	100%	93%	84%	100%	100%	100%	95%	100%	100%	100%	93%	100%	100%	100%
